Data on 10 compounds can be found in PubChem BioAssay (NCI).

Assay [1] in a line: NCI Yeast Anticancer Drug Screen. Data for the rad50 strain (AID 155).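 Also: 0% = growth of vehicle-only cultures of the same strain.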 Particulars: S. cerevisiae rad50 strain growth inhibition, stronger effect = higher value. In outline: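 Readout: growth inhibition relative to vehicle-treated cultures. Compound exposure was carried out in a genetically defined yeast strain deficient in DNA damage repair.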
The nature of assay [2]: NCI Yeast Anticancer Drug Screen. Data for the mec2-1 strain (AID 157). Particulars: S. cerevisiae mec2-1 strain, stronger effect = higher value. An outline of the steps:
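Mutant yeast (mec2-1) grown with compound; growth inhibition relative to vehicle control reported.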

A short description of assay [3]: NCI Yeast Anticancer Drug Screen. Data for the sgs1 mgt1 strain (AID 161).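 Also: 0% = growth of cultures given vehicle only.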 The settings on record: S. cerevisiae sgs1 mgt1 strain, stronger effect = higher value. In outline:
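Growth of a repair-deficient yeast mutant was monitored after compound treatment and expressed as inhibition relative to vehicle-treated cultures.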

Assay [4] is described as follows: NCI Yeast Anticancer Drug Screen. Data for the cln2 rad14 strain (AID 165).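 Also: 0% = growth equal to vehicle treated cultures.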 Particulars: S. cerevisiae cln2 rad14 strain, stronger effect = higher value. In outline: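 Readout is yeast growth inhibition versus vehicle-treated controls, using a strain with cln2 and rad14 alterations exposed to compound.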
Assay [5] is described as follows: NCI Yeast Anticancer Drug Screen. Data for the bub3 strain (AID 167). Particulars: S. cerevisiae bub3 mutant strain, stronger effect = higher value. In outline: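 Readout: yeast growth inhibition, expressed relative to vehicle-only wells. The test organism is a mutant strain from a panel with lesions in DNA repair or checkpoint genes.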
Assay [6] is described as follows: NCI Yeast Anticancer Drug Screen. Data for the mlh1 rad18 strain (AID 175). Particulars: S. cerevisiae mlh1 rad18 strain growth inhibition, stronger effect = higher value. An outline of the steps: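 Genetically defined yeast (DNA repair-deficient) exposed to compounds; growth inhibition determined relative to vehicle.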
The mark [7] stands for this setting: at 5.0 µM (retest, dose inferred, filed as 0.5).
[8] abbreviates: at 50.0 µM (retest, dose inferred, filed as 5.0).

This is part of a sample that, as a whole, favours compounds with a hit. Of some 79,000 tested, about 15% had one in any assay. Unmarked numbers belong to inactive results. Active and inactive are the calls of the source. Rule as the data show it: active = growth inhibition above about 70%; inactive = the rest.

Regarding `COC(=O)c1nnn(-c2ccc(Cl)cc2Cl)c1C(=O)c1ccc(Cl)c(Cl)c1`, the growth inhibition in assay [1] (setting [7]) is 11%; in assay [1] (setting [8]) it was 99% (active); in assay [1] (at 50.0 µM) it was 98.3% (active); in assay [2] (setting [7]), 2%; in assay [2] (setting [8]), 99% (active); in assay [2] (at 50.0 µM) it was 95.5% (active). Moreover, the growth inhibition in assay [3] (setting [7]) is 4%; in assay [3] (setting [8]), 99% (active); in assay [3] (at 50.0 µM), 99% (active); in assay [4] (setting [7]) it was 11%; in assay [4] (setting [8]), 98% (active); in assay [4] (at 50.0 µM) it was 92.1% (active). Further, the growth inhibition was 17% in assay [5] (setting [7]); 99% (active) in assay [5] (setting [8]); 95.8% (active) in assay [5] (at 50.0 µM); 19% in assay [6] (setting [7]); 99% (active) in assay [6] (setting [8]); 98.7% (active) in assay [6] (at 50.0 µM).

In the case of `O=[N+]([O-])c1ccc2nc(Nc3ccccc3)c(Nc3ccccc3)nc2c1`, the growth inhibition was -18% in assay [1] (setting [7]); 91% (active) in assay [1] (setting [8]); 74.1% (active) in assay [1] (at 50.0 µM); 1% in assay [2] (setting [7]); 95% (active) in assay [2] (setting [8]); 77.8% (active) in assay [2] (at 50.0 µM). The growth inhibition in assay [3] (setting [7]) was -1%; in assay [3] (setting [8]) it was 93% (active); in assay [3] (at 50.0 µM), 63.9%; in assay [4] (setting [7]) it was 24%; in assay [4] (setting [8]), 93% (active); in assay [4] (at 50.0 µM), 70.5% (active). Moreover, the growth inhibition was 15% in assay [5] (setting [7]); 93% (active) in assay [5] (setting [8]); 72.2% (active) in assay [5] (at 50.0 µM); -6% in assay [6] (setting [7]); 93% (active) in assay [6] (setting [8]); 73% (active) in assay [6] (at 50.0 µM).

For the compound `CC[n+]1ccc(Nc2ccc(NC(=O)c3ccc(C(=O)Nc4ccc(Nc5cc[n+](CC)c(N)n5)cc4)cc3)cc2)nc1N`, the growth inhibition in assay [1] (setting [7]) is 24%; in assay [1] (setting [8]) it was 98% (active); in assay [1] (at 50.0 µM), 98.2% (active); in assay [2] (setting [7]), 30%; in assay [2] (setting [8]), 99% (active); in assay [2] (at 50.0 µM), 98.9% (active). Moreover, the growth inhibition is 26% in assay [3] (setting [7]); 99% (active) in assay [3] (setting [8]); 99% (active) in assay [3] (at 50.0 µM); -3% in assay [4] (setting [7]); 98% (active) in assay [4] (setting [8]); 97.3% (active) in assay [4] (at 50.0 µM). In addition, the growth inhibition in assay [5] (setting [7]) is 28%; in assay [5] (setting [8]) it was 96% (active); in assay [5] (at 50.0 µM) it was 98% (active); in assay [6] (setting [7]) it was 50%; in assay [6] (setting [8]) it was 99% (active); in assay [6] (at 50.0 µM) it was 98.3% (active).

For the compound `O=C1OC(=O)C2C(c3ccccc3)=C(c3ccccc3)C(c3ccccc3)=C(c3ccccc3)C12` (stereo not given), the growth inhibition is 37% in assay [1] (setting [7]); 77% (active) in assay [1] (setting [8]); 61% in assay [1] (at 50.0 µM); 35% in assay [2] (setting [7]); 72% (active) in assay [2] (setting [8]); 50% in assay [2] (at 50.0 µM). Further, the growth inhibition was 33% in assay [3] (setting [7]); 62% in assay [3] (setting [8]); 54.4% in assay [3] (at 50.0 µM); 32% in assay [4] (setting [7]); 67% in assay [4] (setting [8]); 76.2% (active) in assay [4] (at 50.0 µM). For the same compound, the growth inhibition is 29% in assay [5] (setting [7]); 63% in assay [5] (setting [8]); 56% in assay [5] (at 50.0 µM); 47% in assay [6] (setting [7]); 81% (active) in assay [6] (setting [8]); 62% in assay [6] (at 50.0 µM).

Regarding `Cc1cc(Cl)c(O)c(C(=O)C(=O)C(O)c2ccc3c(c2)OCO3)c1` (stereo not given), the growth inhibition in assay [1] (setting [7]) was 98% (active); in assay [1] (setting [8]), 99% (active); in assay [1] (at 50.0 µM), 87.9% (active); in assay [2] (setting [7]) it was 96% (active); in assay [2] (setting [8]) it was 99% (active); in assay [2] (at 50.0 µM) it was 90% (active). Further, the growth inhibition in assay [3] (setting [7]) was 37%; in assay [3] (setting [8]), 99% (active); in assay [3] (at 50.0 µM), 82.1% (active); in assay [4] (setting [7]), 58%; in assay [4] (setting [8]), 99% (active); in assay [4] (at 50.0 µM) it was 87.9% (active). The growth inhibition in assay [5] (setting [7]) is 64%; in assay [5] (setting [8]), 94% (active); in assay [5] (at 50.0 µM), 87.9% (active); in assay [6] (setting [7]) it was 38%; in assay [6] (setting [8]) it was 99% (active); in assay [6] (at 50.0 µM), 84.1% (active).

In the case of `CCOC(=O)C(=Cc1ccc(C(=O)OC)cc1)C(=O)OCC`, the growth inhibition in assay [1] (setting [7]) is 10%; in assay [1] (setting [8]), 58%; in assay [1] (at 50.0 µM) it was 82.2% (active); in assay [2] (setting [7]), 11%; in assay [2] (setting [8]) it was 86% (active); in assay [2] (at 50.0 µM) it was 75.2% (active). Moreover, the growth inhibition in assay [3] (setting [7]) is -2%; in assay [3] (setting [8]) it was 63%; in assay [3] (at 50.0 µM) it was 75.3% (active); in assay [4] (setting [7]), 38%; in assay [4] (setting [8]), 80% (active); in assay [4] (at 50.0 µM), 69.5%. Besides, the growth inhibition in assay [5] (setting [7]) is 12%; in assay [5] (setting [8]) it was 93% (active); in assay [5] (at 50.0 µM), 77.2% (active); in assay [6] (setting [7]), 14%; in assay [6] (setting [8]), 88% (active); in assay [6] (at 50.0 µM) it was 62.8%.

For `CC(=O)/C(=C\c1cccc(Cl)c1)C(=O)CCN(C)C`, the growth inhibition is 24% in assay [1] (setting [7]); 29% in assay [1] (setting [8]); 14.8% in assay [1] (at 50.0 µM); 20% in assay [2] (setting [7]); 33% in assay [2] (setting [8]); 28.8% in assay [2] (at 50.0 µM). Also, the growth inhibition in assay [3] (setting [7]) is 20%; in assay [3] (setting [8]), 29%; in assay [3] (at 50.0 µM) it was 50.5%; in assay [4] (setting [7]) it was 25%; in assay [4] (setting [8]), 29%; in assay [4] (at 50.0 µM), 21.4%. Also, the growth inhibition in assay [5] (setting [7]) was 13%; in assay [5] (setting [8]) it was 34%; in assay [5] (at 50.0 µM), 4.4%; in assay [6] (setting [7]), 23%; in assay [6] (setting [8]), 40%; in assay [6] (at 50.0 µM), 25.1%.

Regarding `COC1=Nc2ccccc2/C=C\c2ccccc21`, the growth inhibition is -136% in assay [1] (setting [7]); -77% in assay [1] (setting [8]); 78.5% (active) in assay [1] (at 50.0 µM); -50% in assay [2] (setting [7]); -57% in assay [2] (setting [8]); 82.2% (active) in assay [2] (at 50.0 µM). For the same compound, the growth inhibition in assay [3] (setting [7]) was -67%; in assay [3] (setting [8]), -53%; in assay [3] (at 50.0 µM) it was 67.7%; in assay [4] (setting [7]), -49%; in assay [4] (setting [8]), -60%; in assay [4] (at 50.0 µM) it was 25.2%. Besides, the growth inhibition in assay [5] (setting [7]) was -62%; in assay [5] (setting [8]), -85%; in assay [5] (at 50.0 µM) it was 43.7%; in assay [6] (setting [7]) it was -124%; in assay [6] (setting [8]), -118%; in assay [6] (at 50.0 µM) it was 69.5%.

For the compound `CCOC(=O)c1c[nH]cc1-c1cn(S(=O)(=O)c2ccccc2)cc1C`, the growth inhibition is 38% in assay [1] (setting [7]); 12% in assay [1] (setting [8]); 29.2% in assay [1] (at 50.0 µM); 34% in assay [2] (setting [7]); 14% in assay [2] (setting [8]); 18.2% in assay [2] (at 50.0 µM). Besides, the growth inhibition in assay [3] (setting [7]) is 69%; in assay [3] (setting [8]), 21%; in assay [3] (at 50.0 µM), 49.6%; in assay [4] (setting [7]), 38%; in assay [4] (setting [8]), 15%; in assay [4] (at 50.0 µM), 43.5%. The growth inhibition in assay [5] (setting [7]) is 89% (active); in assay [5] (setting [8]), 38%; in assay [5] (at 50.0 µM), 44%; in assay [6] (setting [7]) it was 82% (active); in assay [6] (setting [8]), 28%; in assay [6] (at 50.0 µM), 49%.

With `CCCCCCCCCCCCCCCC(=O)N(CCCN(CC)CC)C(C)CCCN(CC)CC` (stereo not given), the growth inhibition in assay [1] (setting [7]) was 90% (active); in assay [1] (setting [8]), 98% (active); in assay [1] (at 50.0 µM), 60.1%; in assay [2] (setting [7]) it was 28%; in assay [2] (setting [8]), 99% (active); in assay [2] (at 50.0 µM), 71.9% (active). Besides, the growth inhibition in assay [3] (setting [7]) is 51%; in assay [3] (setting [8]), 99% (active); in assay [3] (at 50.0 µM), 44.9%; in assay [4] (setting [7]) it was 36%; in assay [4] (setting [8]), 99% (active); in assay [4] (at 50.0 µM) it was 76.4% (active). Also, the growth inhibition in assay [5] (setting [7]) is 53%; in assay [5] (setting [8]), 99% (active); in assay [5] (at 50.0 µM), 19.6%; in assay [6] (setting [7]), 85% (active); in assay [6] (setting [8]) it was 97% (active); in assay [6] (at 50.0 µM), 17.7%.
